Source: PubChem BioAssay
For some assays here: Results with a measured potency or affinity are listed apart. Activity calls are given as the source filed them.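 Rule for the calls, unless noted: active = signal rise over 3 SD above mean of control wells given weak agonist, in both repeats and first screen; inactive = the rest.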

Assays:
[1] = test system: TRPC4 beta (transient receptor potential cation channel C4), mouse; assay: TRPC4 cation channel opening, retest – cell-based, Fluo4 calcium, HEK293 TRPC4beta/mu-opioid, duplicates, 10 µM, confirmation (AID 2426;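 active = fluorescence ratio normalized to control raised more than 50% in primary screen plus both repeat runs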); settings: Fluo4 calcium fluorescence, at 10 µM; hits give high values
[2] = test system: transient receptor potential cation channel C4 beta (TRPC4), mouse; assay: TRPC4 cation channel opening, second retest – cell-based, second round, Fluo4, HEK293 TRPC4beta/mu-opioid, 1 µM, confirmation (AID 2461;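 active = primary screen active and over 50% activation in each of two duplicate runs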); settings: Fluo4 calcium fluorescence, at 1 µM; hits give high values
[3] = test system: TRPC4 (transient receptor potential cation channel C4 beta), mouse; assay: potentiation of DAMGO EC20 TRPC4 response – cell-based, second round, Fluo-4, HEK293 TRPC4beta/mu-opioid, 1 µM, confirmation (AID 2554;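 active = primary screen hit whose fluorescence ratio, in both repeats, exceeds the weak agonist control mean by 3 SD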); settings: DAMGO EC20, Fluo-4 calcium flux, at 1 µM; hits give high values
[4] = test system: TRPC4 beta (transient receptor potential cation channel C4), mouse; assay: potentiation of DAMGO EC20 TRPC4 response – cell-based, Fluo-4, HEK293 TRPC4beta/mu-opioid, confirmation (AID 2555;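 active = primary screen hit whose calcium fluorescence ratio, in both repeats, exceeds the weak agonist control mean by 3 SD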); settings: DAMGO EC20, Fluo-4 calcium flux, at 10 µM; hits give high values
[5] = biological target: Short transient receptor potential channel 4 (Mus musculus) (UniProt Q9QUQ5); assay: blockers of DAMGO-evoked TRPC4 calcium flux – cell-based, Fluo4, HEK293 TRPC4beta/mu-opioid, confirmation (AID 2636;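 active = calcium signal cut by more than 3 SD below the full-agonist control yet still positive, in both repeats and the earlier primary screen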); settings: at 10 µM; hits give high values
Chain of Short transient receptor potential channel 4 (Mus musculus) (Q9QUQ5 whole entry, looked up): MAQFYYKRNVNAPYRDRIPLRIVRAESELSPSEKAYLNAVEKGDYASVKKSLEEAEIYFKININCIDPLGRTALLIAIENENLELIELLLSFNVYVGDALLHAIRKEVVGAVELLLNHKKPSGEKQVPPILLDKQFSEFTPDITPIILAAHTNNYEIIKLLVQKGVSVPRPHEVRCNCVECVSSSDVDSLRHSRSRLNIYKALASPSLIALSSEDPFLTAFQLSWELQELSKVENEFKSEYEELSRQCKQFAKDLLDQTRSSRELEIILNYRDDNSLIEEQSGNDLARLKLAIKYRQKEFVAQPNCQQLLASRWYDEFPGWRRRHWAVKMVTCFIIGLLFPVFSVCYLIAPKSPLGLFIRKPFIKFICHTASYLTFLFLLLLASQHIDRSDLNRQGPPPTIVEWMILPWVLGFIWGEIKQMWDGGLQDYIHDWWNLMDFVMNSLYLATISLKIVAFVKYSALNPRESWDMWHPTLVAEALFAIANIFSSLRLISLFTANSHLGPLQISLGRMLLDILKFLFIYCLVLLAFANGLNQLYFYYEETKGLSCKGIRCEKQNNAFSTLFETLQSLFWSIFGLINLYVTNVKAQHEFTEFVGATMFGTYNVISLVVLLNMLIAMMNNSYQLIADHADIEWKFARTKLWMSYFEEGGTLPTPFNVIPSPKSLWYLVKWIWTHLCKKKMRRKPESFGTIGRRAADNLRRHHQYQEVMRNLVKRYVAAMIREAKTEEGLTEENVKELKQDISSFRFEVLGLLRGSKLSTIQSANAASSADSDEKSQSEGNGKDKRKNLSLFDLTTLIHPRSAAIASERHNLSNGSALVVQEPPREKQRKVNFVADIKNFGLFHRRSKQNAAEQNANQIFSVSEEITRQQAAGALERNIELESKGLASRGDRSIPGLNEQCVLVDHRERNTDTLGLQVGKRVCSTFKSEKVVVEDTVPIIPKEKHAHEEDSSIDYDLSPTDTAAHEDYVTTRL

[6] = biological target: Short transient receptor potential channel 4 (Mus musculus) (UniProt Q9QUQ5); assay: blockers of DAMGO-evoked TRPC4 calcium flux – cell-based, second round, Fluo4, HEK293 TRPC4beta/mu-opioid, 1 µM, confirmation (AID 2637;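 active = calcium signal ratio cut to more than 3 SD under the fully stimulated control mean yet still positive, in both repeats and the primary screen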;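 for inhibition: percent of integrated ratio relative to wells lacking test compound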); settings: at 1 µM; hits give high values
[7] = biological target: Short transient receptor potential channel 4 (Mus musculus) (UniProt Q9QUQ5); assay: calcium entry via TRPC4 opening agents – cell-based, HEK293 TRPC4/mu-opioid, Fluo-4 calcium, dose response (AID 434937;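 active = primary screen activator hit with a dose response curve and TRPC4 channel activation at any tested dose; inactive = no activation, no dose response, or not a primary hit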)
[8] = biological target: Short transient receptor potential channel 4 (Mus musculus) (UniProt Q9QUQ5); assay: potentiation of DAMGO-evoked TRPC4 calcium signal – cell-based, HEK293 TRPC4/mu-opioid, Fluo-4 calcium, EC20 DAMGO, dose response (AID 434941;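 active = earlier screen potentiator hit that boosts the TRPC4 ion channel at some dose, with a dose response; inactive = no potentiation, no dose response, or not a prior hit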;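 note: calcium entry triggered by an EC20 dose of DAMGO at the co-expressed mu-opioid receptor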)
[9] = biological target: Short transient receptor potential channel 6 (Mus musculus) (UniProt Q61143); assay: TRPC6 blockade by TRPC4 inhibitor hits – cell-based, HEK293, membrane potential dye, duplicate, selectivity assay for TRPC4 inhibitor project, confirmation (AID 434948;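 active = active in primary screen and both duplicates, each dropping signal beyond three positive-control SD with fluorescence still positive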); settings: HEK293 TRPC6, membrane potential dye fluorescence, at 10 µM, stimulated with maximal-effect acetylcholine; hits give high values
Chain of Short transient receptor potential channel 6 (Mus musculus) (Q61143 whole entry, looked up): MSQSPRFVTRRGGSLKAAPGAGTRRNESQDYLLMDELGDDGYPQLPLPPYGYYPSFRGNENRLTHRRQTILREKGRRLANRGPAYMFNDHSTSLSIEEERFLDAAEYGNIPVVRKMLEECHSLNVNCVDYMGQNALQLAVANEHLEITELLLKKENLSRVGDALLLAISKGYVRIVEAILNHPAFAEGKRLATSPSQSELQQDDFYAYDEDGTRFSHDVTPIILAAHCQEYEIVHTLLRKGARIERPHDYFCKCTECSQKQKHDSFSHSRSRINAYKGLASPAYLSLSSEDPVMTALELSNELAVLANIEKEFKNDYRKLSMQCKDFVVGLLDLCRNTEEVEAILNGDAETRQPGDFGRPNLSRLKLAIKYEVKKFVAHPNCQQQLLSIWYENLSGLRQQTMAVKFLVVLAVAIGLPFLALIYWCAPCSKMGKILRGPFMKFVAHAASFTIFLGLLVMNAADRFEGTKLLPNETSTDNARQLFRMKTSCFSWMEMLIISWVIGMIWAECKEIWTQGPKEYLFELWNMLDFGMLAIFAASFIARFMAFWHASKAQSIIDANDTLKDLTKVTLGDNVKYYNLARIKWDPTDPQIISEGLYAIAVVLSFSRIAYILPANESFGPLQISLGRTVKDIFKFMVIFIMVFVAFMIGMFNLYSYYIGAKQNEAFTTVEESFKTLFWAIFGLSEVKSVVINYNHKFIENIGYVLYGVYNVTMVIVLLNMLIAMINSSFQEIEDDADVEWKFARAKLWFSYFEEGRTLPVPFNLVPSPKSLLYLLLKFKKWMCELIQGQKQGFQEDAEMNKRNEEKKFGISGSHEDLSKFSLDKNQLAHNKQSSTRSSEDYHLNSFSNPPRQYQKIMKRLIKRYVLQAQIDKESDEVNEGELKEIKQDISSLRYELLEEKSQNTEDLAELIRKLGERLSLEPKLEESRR

[10] = biological target: Short transient receptor potential channel 6 (Mus musculus) (UniProt Q61143); assay: TRPC6 opening by TRPC4 activator hits – cell-based, HEK293, membrane potential dye, duplicate, selectivity assay for TRPC4 activator project, confirmation (AID 434950;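 active = membrane potential signal rise above negative control mean plus 3 SD in both duplicates, also active in the earlier TRPC4 screen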); settings: HEK293 TRPC6, membrane potential fluorescence, at 10 µM; activation: hits give high values; outcome: activation
[11] = biological target: Short transient receptor potential channel 6 (Mus musculus) (UniProt Q61143); assay: positive modulators of mouse TRPC6 channel – HEK293 cells, membrane potential dye, duplicate, selectivity assay for TRPC4 potentiator project, confirmation (AID 434952;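 active = compound raising the membrane signal above positive-control mean plus 3 SD in both repeats, and a primary screen hit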); settings: HEK293 TRPC6, membrane potential dye fluorescence, at 10 µM, maximal acetylcholine added after compound; hits give high values
[12] = biological target: Short transient receptor potential channel 4 (Mus musculus) (UniProt Q9QUQ5); assay: calcium flux activators in TRPC4/5HT1a cells, counter-screen for TRPC4 activator project, cell-based, second counter screen, HEK293 TRPC4/5HT1a, Fluo-4 (AID 434977;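 active = calcium signal rise above buffer-control mean plus 5 SD in both duplicates, and also a hit in the primary screen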); settings: Fluo-4 calcium flux, at 10 µM; hits give high values
[13] = serotonin-gated TRPC4 signal block – cell-based, second counter screen, HEK293 TRPC4/5HT1a, Fluo-4, counter-screen for TRPC4 inhibitor project, confirmation (AID 434978;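 active = primary screen active whose calcium signal fell more than 3 SD beyond the full-serotonin control mean in both duplicate plates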;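 for outcome: serotonin given first at submaximal then at maximal dose after compound preincubation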); settings: Fluo-4 calcium flux, at 10 µM, serotonin added to trigger calcium flux; hits give high values
[14] = test system: TRPC4 (mouse), co-expressed with 5HT1a in HEK293; assay: enhancement of serotonin-evoked TRPC4 response – cell-based, second counter screen, HEK293 TRPC4/5HT1a, Fluo-4, counter-screen for TRPC4 potentiator project, confirmation (AID 434979); settings: Fluo-4 calcium flux, at 10 µM, serotonin added at its EC20 dose; hits give high values
[15] = nonspecific calcium rise without TRPC4 – cell-based, HEK293 mu-opioid receptor line, counter-screen for TRPC4 activator project, confirmation (AID 449723;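 active = hit in primary screen, with calcium signal over 5 SD above buffer well mean in both duplicates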;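 note: counter screen cells carry the mu-opioid receptor alone and lack TRPC4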); settings: HEK293 mu-opioid cells, Fluo-4 calcium fluorescence, at 10 µM; hits give high values
[16] = nonspecific potentiation of DAMGO calcium response – cell-based, HEK293 mu-opioid receptor line, counter-screen for TRPC4 allosteric potentiator project, confirmation (AID 449724;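 active = calcium signal rise more than 3 SD above the low-dose agonist control mean, in both duplicate plates and the primary screen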); settings: HEK293 mu-opioid receptor cells, Fluo-4 calcium flux, at 10 µM, compound added before EC20 DAMGO stimulus; hits give high values

SMILES	outcome [1]	outcome [2]	outcome [3]	outcome [4]	inhibition [5]	inhibition [6]	outcome [7]	outcome [8]	outcome [9]	outcome [10]	outcome [11]	outcome [12]	inhibition [13]	outcome [14]	outcome [15]	outcome [16]	outcome [6]	inhibition [9]	outcome [13]	outcome [5]
O=C(NCCCN1CCN(c2cccc(Cl)c2)CC1)C1CCC(=O)N1Cc1ccccc1Cl (centres undefined)	inactive	inactive	inactive	inactive	90% (active)	52% (active)	inactive	inactive	inactive	inactive	inactive	inactive	35.9% (active)	inactive	inactive	inactive	–	–	–	–
O=C(C[n+]1cc(-c2ccc(Cl)c(Cl)c2)n2c1CCC2)N1c2ccccc2Sc2ccccc21	inactive	inactive	inactive	inactive	75% (active)	–	inactive	inactive	–	inactive	inactive	inactive	18.7% (active)	inactive	inactive	inactive	inactive	53.5% (active)	–	–
COc1cccc(NC(=O)CCC(=O)N2CC(C)Oc3ccc(C)cc32)c1 (centres undefined)	inactive	inactive	inactive	inactive	85% (active)	–	inactive	inactive	inactive	inactive	inactive	inactive	42.1% (active)	inactive	inactive	inactive	inactive	–	–	–
Cc1ccc(NC(=O)CN2CCc3ccccc3C2)cc1F	inactive	inactive	inactive	inactive	88% (active)	–	inactive	inactive	inactive	inactive	inactive	inactive	–	inactive	inactive	inactive	inactive	–	inactive	–
CCCOc1ccc(Br)cc1/C=N/O	inactive	inactive	inactive	inactive	–	54% (active)	inactive	inactive	inactive	inactive	inactive	inactive	–	inactive	inactive	inactive	–	–	inactive	inactive
CCOC(=O)C1(CCOc2ccccc2)CCN(Cc2cccn2-c2ncccn2)CC1	inactive	inactive	inactive	inactive	86% (active)	43% (active)	inactive	inactive	–	inactive	inactive	inactive	–	inactive	inactive	inactive	–	52.5% (active)	inactive	–
O=C(c1ccco1)N1CCN(C/C=C/c2ccccc2)CC1	inactive	inactive	inactive	inactive	87% (active)	64% (active)	inactive	inactive	inactive	inactive	inactive	inactive	–	inactive	inactive	inactive	–	–	inactive	–
CC(C)=CCN1CCN(Cc2cccc3nonc23)CC1CCO (centres undefined)	inactive	inactive	inactive	inactive	91% (active)	–	inactive	inactive	inactive	inactive	inactive	inactive	33.3% (active)	inactive	inactive	inactive	inactive	–	–	–
CSc1nsc(NC(=O)Cc2ccccc2)n1	inactive	inactive	inactive	inactive	93% (active)	–	inactive	inactive	inactive	inactive	inactive	inactive	–	inactive	inactive	inactive	inactive	–	inactive	–
Cc1cc(OCc2cc(C(=O)NCC3(C)COC3)no2)cc(C)c1Cl	inactive	inactive	inactive	inactive	66% (active)	–	inactive	inactive	inactive	inactive	inactive	inactive	40.6% (active)	inactive	inactive	inactive	inactive	–	–	–
Nc1cc(C(F)(F)F)ccc1Nc1ccccc1	inactive	inactive	inactive	inactive	90% (active)	–	inactive	inactive	inactive	inactive	inactive	inactive	27.6% (active)	inactive	inactive	inactive	inactive	–	–	–
Cc1ccc(OCC(COCc2ccccc2)NC(C)C)cc1 (centres undefined)	inactive	inactive	inactive	inactive	85% (active)	–	inactive	inactive	–	inactive	inactive	inactive	42.1% (active)	inactive	inactive	inactive	inactive	5% (active)	–	–
Cc1ccc(-c2csc(NC(=O)C3CC=CCC3C(=O)O)c2C(=O)OC(C)C)cc1 (centres undefined)	inactive	inactive	inactive	inactive	–	–	inactive	inactive	inactive	inactive	inactive	inactive	20.1% (active)	inactive	inactive	inactive	inactive	–	–	inactive
CN(C)c1ccc(NC(=O)CN2C3CCCC2CC(NC(=O)c2ccccc2)C3)cc1 (centres undefined)	inactive	inactive	inactive	inactive	71% (active)	–	inactive	inactive	inactive	inactive	inactive	inactive	–	inactive	inactive	inactive	inactive	–	inactive	–
COCCCNc1cc(C)nc2ccccc12	inactive	inactive	inactive	inactive	94% (active)	–	inactive	inactive	–	inactive	inactive	inactive	–	inactive	inactive	inactive	inactive	50.5% (active)	inactive	–
CCCCCn1c2c(c(=N)c3ccccc31)CCC2	inactive	inactive	inactive	inactive	96% (active)	75% (active)	inactive	inactive	–	inactive	inactive	inactive	13.9% (active)	inactive	inactive	inactive	–	1.5% (active)	–	–
c1ccc(Nc2n[nH]nc2-c2ccccc2)cc1	inactive	inactive	inactive	inactive	96% (active)	60% (active)	inactive	inactive	inactive	inactive	inactive	inactive	17.4% (active)	inactive	inactive	inactive	–	–	–	–
Cc1ccc2nc(C)c3c(c2c1)N(c1ccc(F)cc1)CC3	inactive	inactive	inactive	inactive	90% (active)	71% (active)	inactive	inactive	–	inactive	inactive	inactive	33.8% (active)	inactive	inactive	inactive	–	25% (active)	–	–
Cc1cccc(Cn2c(C(C)(C)C)cc3cccnc32)c1	inactive	inactive	inactive	inactive	95% (active)	72% (active)	inactive	inactive	–	inactive	inactive	inactive	19.4% (active)	inactive	inactive	inactive	–	59.5% (active)	–	–
COc1ccc(C)cc1N(C(=O)c1snc(C(N)=O)c1N)C(C(=O)NC1CCCCC1)c1ccc(C)o1 (centres undefined)	inactive	inactive	inactive	inactive	92% (active)	72% (active)	inactive	inactive	inactive	inactive	inactive	inactive	19.6% (active)	inactive	inactive	inactive	–	–	–	–
Cc1ccc(-c2[nH]c3ccccc3c2SCCN)cc1	inactive	inactive	inactive	inactive	–	–	inactive	inactive	–	inactive	inactive	inactive	–	inactive	inactive	inactive	inactive	34.5% (active)	inactive	inactive
CC(C)Cc1nc(N2CCOCC2)c(C#N)c2c1CCC2	inactive	inactive	inactive	inactive	76% (active)	50% (active)	inactive	inactive	inactive	inactive	inactive	inactive	35.1% (active)	inactive	inactive	inactive	–	–	–	–
Cc1cc(CN2CCCC(C(=O)Nc3ccc(-c4nc5ccccc5[nH]4)cc3)C2)n[nH]1 (centres undefined)	inactive	inactive	inactive	inactive	77% (active)	61% (active)	inactive	inactive	inactive	inactive	inactive	inactive	37.2% (active)	inactive	inactive	inactive	–	–	–	–
COc1ccccc1CC(Cc1nc2ccccc2[nH]1)c1nc2ccccc2[nH]1 (centres undefined)	inactive	inactive	inactive	inactive	83% (active)	52% (active)	inactive	inactive	inactive	inactive	inactive	inactive	–	inactive	inactive	inactive	–	–	inactive	–
Cc1ccc(N(C(=O)c2snc(C(N)=O)c2N)C(C(=O)NCC2CCCO2)c2ccc(C)o2)c(C)c1 (centres undefined)	inactive	inactive	inactive	inactive	75% (active)	–	inactive	inactive	inactive	inactive	inactive	inactive	34% (active)	inactive	inactive	inactive	inactive	–	–	–
COc1cc(OC)c(C2N(C)c3ccccc3N2C)cc1OC	inactive	inactive	inactive	inactive	77% (active)	–	inactive	inactive	inactive	inactive	inactive	inactive	–	inactive	inactive	inactive	inactive	–	inactive	–
O=C(CSc1nnc(-c2ccc(Cl)cc2Cl)n1C1CCCCC1)NC1CCS(=O)(=O)C1 (centres undefined)	inactive	inactive	inactive	inactive	82% (active)	–	inactive	inactive	inactive	inactive	inactive	inactive	–	inactive	inactive	inactive	inactive	–	inactive	–
CCOc1ccccc1CN1CCN(Cc2cccc3nonc23)CC1CCO (centres undefined)	inactive	inactive	inactive	inactive	–	–	inactive	inactive	inactive	inactive	inactive	inactive	–	inactive	inactive	inactive	inactive	–	inactive	inactive
CCn1c2ccccc2c2cc(/C=N/NC(=O)c3cc(O)cc(O)c3)ccc21	inactive	inactive	inactive	inactive	78% (active)	43% (active)	inactive	inactive	inactive	inactive	inactive	inactive	43% (active)	inactive	inactive	inactive	–	–	–	–
